Screening data: PubChem, National Center for Advancing Translational Sciences (NCATS)
A selection: hits, their analogues and other compounds. The true share with any hit is near 18%.
TDP1 cell CPT – growth inhibition of DT40 Tdp1-/-;hTDP1 cells with camptothecin (screen for TDP1 inhibitors); chicken DT40 Tdp1-/-;hTDP1 cells + 20 nM CPT, ATP luminescence, 48 h; Potency, µM (highest dose often 46.2 µM), for inactives: at the top dose activity change, negative = growth inhibition, most hits filed as inhibitors; 12% of 420,000 active; AID 686979; note: potency is the fitted concentration of half-maximal effect; nearly all actives have a fitted effect of over 55% in size
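Chicken DT40 Tdp1-/- cells complemented with human TDP1, 400 cells/well, exposed to compounds plus 20 nM camptothecin for at least 48 h at 37 C; viability read as ATP content by CellTiter-Glo luminescence.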
TDP1 block – inhibitors of human tyrosyl-DNA phosphodiesterase TDP1. Q9NUW8. recombinant TDP1, AlphaScreen DNA substrate cleavage. Potency, µM (series often up to 130 µM), inactives show at the highest dose activity change, negative = inhibition, most hits filed as inhibitors. 0.28% of 350,000 active. AID 485290; note: potency is the fitted concentration of half-maximal effect; nearly all actives have a fitted effect of over 40% in size
Target sequence (Q9NUW8 whole entry, looked up): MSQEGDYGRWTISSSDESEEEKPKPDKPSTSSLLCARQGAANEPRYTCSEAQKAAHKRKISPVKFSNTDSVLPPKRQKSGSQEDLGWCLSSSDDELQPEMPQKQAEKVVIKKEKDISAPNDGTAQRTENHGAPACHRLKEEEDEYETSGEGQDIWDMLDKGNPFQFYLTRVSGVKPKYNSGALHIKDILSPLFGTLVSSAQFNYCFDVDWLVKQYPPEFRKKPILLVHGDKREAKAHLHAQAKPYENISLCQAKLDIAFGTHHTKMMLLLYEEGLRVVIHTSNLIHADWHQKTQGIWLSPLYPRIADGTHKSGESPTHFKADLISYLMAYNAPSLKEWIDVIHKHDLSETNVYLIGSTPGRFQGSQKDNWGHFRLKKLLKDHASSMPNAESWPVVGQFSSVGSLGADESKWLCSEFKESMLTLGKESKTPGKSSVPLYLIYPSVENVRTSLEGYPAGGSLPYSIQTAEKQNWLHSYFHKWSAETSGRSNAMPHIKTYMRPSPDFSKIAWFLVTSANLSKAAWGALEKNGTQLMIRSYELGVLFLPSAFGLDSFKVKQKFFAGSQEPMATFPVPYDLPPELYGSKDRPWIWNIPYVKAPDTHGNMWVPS
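AlphaScreen read-out: signal falls as enzyme removes the 3' tyrosine-FITC from a 5'-biotinylated DNA oligo (15 nM, 5 min, RT). Enzyme was E. coli-made recombinant Tdp1 at 1 nM, exposed to compound for 15 min beforehand; beads 10 ug/ml, 10 min.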
IL-1B inflam inh – blocks inflammasome-driven IL-1 beta release; THP-1 LPS/ATP IL-1B secretion, AlphaLISA, 16 h; hits give low values; 4.7% of 360,000 active; activity change, % at 57.5 µM; in the data active = activity change below about -50%; inconclusive = mostly about -30% to -49%
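Secreted IL-1B measured by AlphaLISA bead assay after 16 h compound exposure of THP-1 cells; compounds (final up to 57.5 uM) added 1 h before LPS (250 ng/mL) and ATP (1.25 mM) stimulation; lower signal means less secretion.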
TDP1 cell noCPT – qHTS for Inhibitors of human tyrosyl-DNA phosphodiesterase 1 (TDP1): qHTS in cells in absence of CPT; AID 686978, 2013; Potency, µM (highest dose often 46.2 µM), inactives show top-dose activity change, negative = growth inhibition, actives largely listed as inhibitors; 15% of 420,000 active; DT40 Tdp1-/- hTDP1 cells, no CPT, ATP luminescence, 48 h; note: potency is the fitted concentration of half-maximal effect; nearly all actives have a fitted effect of over 55% in size
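Readout: luminescence from CellTiter-Glo after 30 min in the dark at RT. Cells: DT40 Tdp1-/- with stable hTDP1, 400/well. Exposure: compounds alone, ≥48 hr, 37 °C.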
CtBP-E1A blk – inhibitors of CtBP/E1A interaction. AID 651724. activity change, % (concentration not given with the values). AlphaScreen GST-E1A/His-CtBP binding, 1536-well; hits give low values. 0.49% of 340,000 active; in the data active = activity change below about -65%; inconclusive = mostly about -30% to -63%
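AlphaScreen with 125 nM GST-E1A and 125 nM His-CtBP (5X stocks) in Tris pH 8.0, 300 mM NaCl, BSA, Tween 20, TCEP. Compounds preincubated 2 h at 37 deg C, then glutathione donor/nickel acceptor beads added for 1 h at 37 deg C in dark.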
Six1-Eya2 blk – inhibitors of human Six1/Eya2 interaction; Q15475+O00167; AlphaScreen GST-Six1/His-Eya2 binding, biochemical; hits give low values; activity change, % (concentration not given with the values); 0.56% of 360,000 active; in the data active = activity change below about -65%; inconclusive = mostly about -30% to -63%
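Six1/Eya2 binding was read as AlphaScreen signal after compounds were pinned into GST-Six1 plus His-tagged Eya2 (5X stock 250/500 nM) in pH 8.0 Tris/NaCl/TCEP buffer, beads added, then incubated 1 h, 37 C, dark.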
* hit, by the source's call; [ ] = another dose, or the depositor's remark. Unless noted, calls come from the whole dose curve; as a rule, active = well fitted curve in the direction sought with a large enough effect; inconclusive = small, poorly fitted or top-dose-only effect, or another doubt; inactive = no such curve, though single readings can be large; an effect the other way counts as inactive or inconclusive. % is set by controls: 0 for no effect and ±100 for the full control effect.

For CCOc1ccc(C(=O)Nc2ccc3nc(SCc4ccccc4)sc3c2)cc1 the results were TDP1 cell CPT 12µM*, TDP1 block -2% and TDP1 cell noCPT 8.2µM*.
`O=C(NC(c1ccc(Cl)cc1)c1ccccn1)C1CCN(CCOc2ccc(Cl)cc2Cl)CC1` (centres undefined) gave TDP1 cell CPT inconclusive, IL-1B inflam inh -7, TDP1 cell noCPT 18µM*, CtBP-E1A blk -25 and Six1-Eya2 blk -5.
For CC[C@H](C)[C@H](NC(=O)[C@H](CCC(=O)O)NC(=O)CNC(=O)[C@@H](NC(=O)[C@H](CCC(=O)O)NC(=O)[C@H](CCC(=O)O)NC(=O)[C@H](CC(C)C)NC(=O)CNC(=O)[C@@H]1CCCN1C(=O)[C@H](CCC(=O)O)NC(=O)[C@@H](N)[C@@H](C)O)C(C)C)C(=O)N[C@@H](CCC(=O)O)C(=O)N[C@@H](CCC(N)=O)C(=O)N[C@@H](CCCCN)C(=O)N[C@@H](CCC(N)=O)C(=O)N[C@@H](CC(C)C)C(=O)N[C@@H](CCC(N)=O)C(=O)O the results were TDP1 block 24%.
`CN=Cc1nc(-c2ccccc2)oc1O` gave TDP1 cell CPT -5%, TDP1 block 1%, IL-1B inflam inh -13, TDP1 cell noCPT -15%, CtBP-E1A blk -13 and Six1-Eya2 blk -15.
Cc1ccc(S(=O)(=O)N2CCCN(C(=O)c3cc4ccccc4[nH]3)CC2)cc1 was read as TDP1 cell CPT 2%, TDP1 block 9%, IL-1B inflam inh -61*, TDP1 cell noCPT inconclusive, CtBP-E1A blk 0 and Six1-Eya2 blk -4.
For CCN1CCN(S(=O)(=O)c2cc3c(cc2Cl)NC(=O)CO3)CC1 the results were TDP1 cell CPT 1%, IL-1B inflam inh -5, TDP1 cell noCPT -9%, CtBP-E1A blk 9 and Six1-Eya2 blk -3.
CC(C)Nc1nc(NC(C)C)nc(N(C#N)CCOc2ccc(Cl)cc2Cl)n1 was read as TDP1 cell CPT 18µM*, TDP1 block 8%, IL-1B inflam inh -13, TDP1 cell noCPT inconclusive, CtBP-E1A blk -20 and Six1-Eya2 blk 1.
`O=C1CN(C(=O)c2ccc(Br)o2)C(c2ccc(F)cc2)c2cc(Cl)ccc2N1` (centres undefined) gave TDP1 cell CPT 16µM*, TDP1 block 3%, IL-1B inflam inh -6, TDP1 cell noCPT inconclusive, CtBP-E1A blk -6 and Six1-Eya2 blk -24.
For COc1ccc(Cn2c(SCc3ccccc3C)nc3cc(OC)c(OC)cc3c2=N)cc1 the results were TDP1 block 6%.
OC(c1ccccc1)(c1nc(/C=C/c2ccc(C(F)(F)F)cc2)cs1)C(F)(F)F (centres undefined) was read as TDP1 cell CPT inconclusive, IL-1B inflam inh -2, TDP1 cell noCPT 23µM*, CtBP-E1A blk 13 and Six1-Eya2 blk 11.
For CC(C)c1onc(C(=O)N(C)Cc2ccccc2)c1[N+](=O)[O-] the results were TDP1 cell CPT 14%, TDP1 block -3%, IL-1B inflam inh -2, TDP1 cell noCPT -13%, CtBP-E1A blk 0 and Six1-Eya2 blk 5.
For COc1ccc2c(c1C)CCC(C)(C#N)C2=O (centres undefined) the results were TDP1 cell CPT 6%, IL-1B inflam inh -1, TDP1 cell noCPT -18%, CtBP-E1A blk 1 and Six1-Eya2 blk 7.
`N#C/C(=C\c1ccc(Sc2ccc(Cl)cc2)o1)c1nc2ccccc2[nH]1` gave TDP1 cell CPT 21µM*, TDP1 block -9%, IL-1B inflam inh 0, TDP1 cell noCPT 13µM*, CtBP-E1A blk -1 and Six1-Eya2 blk 1.
Screening CCOc1ccc(CN2CCN(C(=O)c3cccc4ccccc34)CC2)cc1 returned TDP1 cell CPT inconclusive, IL-1B inflam inh -83*, TDP1 cell noCPT inconclusive, CtBP-E1A blk -12 and Six1-Eya2 blk -6.
Screening CCOC(=O)Cn1c(C(F)(F)F)nc2nc(Cl)c(Cl)nc21 returned TDP1 cell CPT 4%, IL-1B inflam inh -92*, TDP1 cell noCPT -28%, CtBP-E1A blk 3 and Six1-Eya2 blk 0.
